Screening results as filed in PubChem.
Shown are actives, neighbours in structure and some others; about 1.2% of the full set was active somewhere.
TRPV1 PAM: potentiators of human vanilloid receptor 1 (TRPV1). TRPV1-expressing cells, Fluo-8 calcium influx, capsaicin EC20 potentiation. potentiation, % at 8.33 µM. actives 0.02% (n = 320,000); in the data active means potentiation above about 80%; inconclusive means between about 30% and that limit
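Cells expressing TRPV1 were dye-loaded with Fluo-8 and read kinetically: 10 s baseline, 3 min after compound (agonist portion), then 2 min after EC20 capsaicin (allosteric enhancer portion). Calcium-bound dye fluorescence at 480/520 nm.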
TRPV1 agonist: agonists of human vanilloid receptor 1 (TRPV1) | Q8NER1 | TRPV1-expressing cells, Fluo-8 calcium influx, agonist mode | activation, % at 8.33 µM | actives 0.19% (n = 320,000); in the data active means activation above about 80%; inconclusive means between about 30% and that limit
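Fluo-8 calcium influx in TRPV1-expressing cells, kinetic read (ex 480/em 520 nm). Compound added and read 3 min for agonist activity, followed by capsaicin at EC20 final and 2 min further read for enhancement.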
hERG WT inh: inhibitors of human wildtype KCNH2 potassium channel; U2OS, BacMam KCNH2, thallium flux FluxOr; stronger effect = lower value; actives 0.37% (n = 340,000); activity change, % at 1.84 µM; Q12809; AID 720551;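 active means maximum activity change below -70%; inconclusive means maximum activity change between -70% and -50%; inactive means maximum activity change above -50%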
Target sequence (Q12809 whole entry, looked up): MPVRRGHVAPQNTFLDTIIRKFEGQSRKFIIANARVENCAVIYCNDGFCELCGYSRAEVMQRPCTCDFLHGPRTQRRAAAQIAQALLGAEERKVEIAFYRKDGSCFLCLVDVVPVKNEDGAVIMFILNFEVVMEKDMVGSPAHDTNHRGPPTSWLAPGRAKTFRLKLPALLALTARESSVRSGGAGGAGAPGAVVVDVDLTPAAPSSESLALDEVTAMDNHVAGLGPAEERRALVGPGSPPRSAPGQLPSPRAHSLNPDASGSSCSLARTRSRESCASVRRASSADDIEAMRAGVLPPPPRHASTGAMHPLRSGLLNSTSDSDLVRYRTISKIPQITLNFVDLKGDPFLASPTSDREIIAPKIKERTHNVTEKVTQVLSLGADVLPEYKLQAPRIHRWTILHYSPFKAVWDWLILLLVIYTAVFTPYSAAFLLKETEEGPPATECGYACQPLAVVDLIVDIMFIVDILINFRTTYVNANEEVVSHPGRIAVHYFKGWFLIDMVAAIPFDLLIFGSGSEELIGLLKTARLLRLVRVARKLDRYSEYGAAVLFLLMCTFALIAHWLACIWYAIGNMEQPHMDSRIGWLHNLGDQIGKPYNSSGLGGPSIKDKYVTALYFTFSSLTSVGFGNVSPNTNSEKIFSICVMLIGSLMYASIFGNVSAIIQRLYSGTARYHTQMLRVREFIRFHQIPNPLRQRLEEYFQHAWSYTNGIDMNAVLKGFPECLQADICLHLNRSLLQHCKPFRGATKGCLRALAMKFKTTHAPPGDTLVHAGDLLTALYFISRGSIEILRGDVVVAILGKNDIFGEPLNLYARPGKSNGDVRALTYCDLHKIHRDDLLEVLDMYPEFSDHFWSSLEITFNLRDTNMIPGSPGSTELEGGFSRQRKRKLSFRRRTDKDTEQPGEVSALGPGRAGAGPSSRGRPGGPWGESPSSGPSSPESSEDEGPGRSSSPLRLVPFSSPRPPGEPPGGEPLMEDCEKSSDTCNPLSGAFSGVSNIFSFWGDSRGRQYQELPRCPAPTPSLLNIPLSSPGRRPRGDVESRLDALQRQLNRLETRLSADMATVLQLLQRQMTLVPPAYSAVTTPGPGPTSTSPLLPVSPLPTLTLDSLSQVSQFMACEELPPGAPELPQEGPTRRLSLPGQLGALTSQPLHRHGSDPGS
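U2OS cells were transduced with wild-type KCNH2 virus (2.03 x 10^8 / mL) for 4 h at room temperature, then cultured overnight at 37 C. Thallium flux was read with FluxOr dye. Rate constants were normalized to DMSO controls.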
KCNH2 3.1 block: KCNH2 3.1 (human) potassium channel inhibition; U2OS KCNH2 3.1, thallium flux FluxOr; stronger effect = lower value; activity change, % (tested at about 1.8 µM); actives 0.95% (n = 340,000);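 active means maximum activity change below -70%; inconclusive means maximum activity change from -70% to -50%; inactive means maximum activity change above -50%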;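 further: thallium influx rate constant from kinetic fluorescence after stimulation buffer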
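FluxOr-based Tl+ influx in U2OS cells transduced with KCNH2 3.1 virus; rate constants normalized to DMSO controls.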
Hits are given with their value.

For CC1(C)Cc2c(cnn2-c2cccc(F)c2)C(NC(=O)CSc2ccncc2)C1 (stereo unspecified) the results were TRPV1 PAM inactive, TRPV1 agonist inconclusive and hERG WT inh inactive.
`Fc1cccc(C2CCCCN2Cc2nc(C3CC3)no2)c1` (stereo unspecified) gave TRPV1 PAM inactive, TRPV1 agonist inactive, hERG WT inh inactive and KCNH2 3.1 block inactive.
Screening Cc1cc(N(C)C)cc(C)c1N=Nc1cc[n+]([O-])cc1 returned hERG WT inh inactive and KCNH2 3.1 block inactive.
`CC1CCN(S(=O)(=O)c2ccc3c(c2)c(=O)c(C(=O)N2CCCCC2)cn3C)CC1` gave TRPV1 PAM inactive, TRPV1 agonist inactive, hERG WT inh inactive and KCNH2 3.1 block inactive.
O=C(OCc1ccc([N+](=O)[O-])cc1)c1cc([N+](=O)[O-])ccc1N1CCOCC1 was read as TRPV1 PAM inactive, TRPV1 agonist inactive, hERG WT inh -105.8 and KCNH2 3.1 block -88.9.
Cc1cccc(NC(=O)CNC(=O)CSc2nnc(C(F)(F)F)n2C)c1C was read as TRPV1 PAM inactive, TRPV1 agonist inactive, hERG WT inh -130 and KCNH2 3.1 block -186.
CCCNC(=O)c1ccc(N2CCC3(CC2)CC(c2cccc(Br)c2)=NO3)c([N+](=O)[O-])c1 was read as TRPV1 PAM inactive, TRPV1 agonist inactive, hERG WT inh -129 and KCNH2 3.1 block -80.
Screening CN(C)c1ccc(/C=C(\C#N)C(=O)c2ccccc2)cc1 returned TRPV1 PAM inactive, TRPV1 agonist 83.7, hERG WT inh inactive and KCNH2 3.1 block inactive.
`CCC(C)Sc1cccc(-c2nc3cc(C)ccn3c2NCc2ccccc2)c1` (stereo unspecified) gave TRPV1 PAM inactive, TRPV1 agonist 93.4, hERG WT inh inactive and KCNH2 3.1 block inactive.
CC1CCN(CCCCOc2ccc(Cl)cc2)CC1 was read as TRPV1 PAM inconclusive, TRPV1 agonist inactive, hERG WT inh inactive and KCNH2 3.1 block -75.8.
For CS(=O)(=O)n1nc(-c2cccnc2)nc1NCc1ccccc1 the results were TRPV1 PAM inactive, TRPV1 agonist inactive, hERG WT inh inactive and KCNH2 3.1 block inactive.
`Cc1cc(Br)ccc1OCC(=O)NNC(=O)c1cnccn1` gave TRPV1 PAM inactive, TRPV1 agonist inactive, hERG WT inh inactive and KCNH2 3.1 block inactive.
`COc1cc2c(cc1OC)C(C1(O)CCCCC1)NCC2` (stereo unspecified) gave TRPV1 PAM inactive, TRPV1 agonist inactive, hERG WT inh inactive and KCNH2 3.1 block inactive.
For CC(C)(C)CN1CCC(n2nccc2NC(=O)c2ccccc2Cl)CC1 the results were TRPV1 PAM inactive, TRPV1 agonist inactive, hERG WT inh inactive and KCNH2 3.1 block inactive.
`COc1cc(NS(=O)(=O)c2ccc3[nH]c(=O)oc3c2)cc(OC)c1` gave TRPV1 PAM inactive, TRPV1 agonist inactive, hERG WT inh inactive and KCNH2 3.1 block -71.
COc1ccc(CCNC(=O)CSCc2ccc([N+](=O)[O-])cc2)cc1OC was read as TRPV1 PAM inactive, TRPV1 agonist inactive, hERG WT inh -129 and KCNH2 3.1 block -206.
Screening COc1ccc(CN2CCc3c([nH]c4ccccc34)C2)c(OC)c1C returned TRPV1 PAM inactive, TRPV1 agonist inactive, hERG WT inh inactive and KCNH2 3.1 block -79.
`COc1cc(C(=O)Oc2cccc(/C=N/NC(=O)c3cc(C)[nH]n3)c2)cc(OC)c1OC` gave TRPV1 PAM inactive, TRPV1 agonist inactive, hERG WT inh inactive and KCNH2 3.1 block inactive.
For COC(=O)c1ccccc1NC(=O)CSc1nc2ccsc2c(=O)n1Cc1ccc(C(=O)O)cc1 the results were hERG WT inh inactive and KCNH2 3.1 block inactive.
CCc1ccc(C(C)NC(=S)NCc2ccc(F)cc2)cc1 (stereo unspecified) was read as TRPV1 PAM inactive, TRPV1 agonist inconclusive, hERG WT inh inactive and KCNH2 3.1 block inactive.
COc1ccc(CNc2nc(-c3cccnc3)nn2S(C)(=O)=O)cc1 was read as TRPV1 PAM inconclusive, TRPV1 agonist inactive, hERG WT inh inactive and KCNH2 3.1 block -75.6.
CN(C)S(=O)(=O)c1cccc(C(=O)N(Cc2ccc(F)cc2)Cc2ccco2)c1 was read as TRPV1 PAM inactive, TRPV1 agonist inactive, hERG WT inh inactive and KCNH2 3.1 block inactive.
For S=c1nc(Cc2ccccc2)[nH]c2ccccc12 the results were TRPV1 PAM inactive, TRPV1 agonist inconclusive, hERG WT inh inactive and KCNH2 3.1 block inactive.
Screening CCOc1ccc(CN2CCN(Cc3cccn3-c3cccnc3)CC2CCO)cc1 (stereo unspecified) returned TRPV1 PAM inactive, TRPV1 agonist inactive, hERG WT inh inactive and KCNH2 3.1 block inactive.
